The text below walks through data of PubChem BioAssay.

Calls of active or inactive are those of the source.

Test [1] in a line: binders of probe aFSTL3 on microarray, primary screen, stem cell growth factor project, biochemical, small-molecule microarray, fluorescence 635/667 (AID 1064).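 Note: measures binding of the biotinylated anti-FSTL3 antibody to printed compounds.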 The note with it: higher = more signal.
Test [2] is described as follows: binders from COS7 lysate, DM2A8 probe, primary screen, torsin A project, cell lysate, small-molecule microarray, fluorescence 635/667 (AID 1065). The note with it: higher = more signal, COS7 lysate expressing mutant human TOR1A.
Test [3] in a line: binders of probe aFGF2 on microarray, primary screen, stem cell growth factor project, biochemical, small-molecule microarray, fluorescence 635/667 (AID 1067).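 Note: measures binding of biotinylated aFGF2 protein to printed compounds on slides; z-score merges feature fluorescence and signal-to-noise across triplicate slides.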 The note with it: higher = more signal.
Test [4] is described as follows: binders of probe aFGF10 on microarray, primary screen, stem cell growth factor project, biochemical, small-molecule microarray, fluorescence 635/667 (AID 1071).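 Note: score merges 667 nm spot intensity and signal to noise from triplicate slides.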 The note with it: higher = more signal.
The target in test [5] is Neurogenic locus notch homolog protein 2 (Homo sapiens) (UniProt Q04721). Description: Notch2 binders on small-molecule microarrays, primary screen, biochemical, small-molecule microarray, 635 nm fluorescence, stem cell growth factors (AID 1073). The settings on record: Notch2 binding, higher = more signal.
For test [6], the target named is Pro-neuregulin-1, membrane-bound isoform (Homo sapiens) (UniProt Q02297). Description: NRG1 binders on small-molecule microarrays, primary screen, psychiatric disease protein project, biochemical, small-molecule microarray, fluorescence 635/667 (AID 1075).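 Note: score combines 667 nm spot fluorescence with signal to noise.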 The settings on record: NRG1 binding, 635 nm fluorescence, higher = more signal.
The subject of test [7] is Neuregulin-1 EGF-like domain. Description: binders of neuregulin-1 EGF-like domain, primary screen, biochemical, small-molecule microarray, 635 nm fluorescence (AID 1081).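 Note: binding of the protein to compounds printed on small-molecule microarray slides.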 The note with it: small-molecule microarray binding, higher = more signal.
Test [8] is described as follows: FRG1 promoter luciferase signal modulators, primary screen, FRG1 inhibition for FSHD, cell-based, C2C12 myotubes, firefly/Renilla luciferase, luminescence (AID 1084). The note with it: higher = more signal, called active from +8 up or from −8 down.
The nature of test [9]: binders of probe aFST on microarray, primary screen, stem cell growth factor project, biochemical, small-molecule microarray, fluorescence 635/667 (AID 1086).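 Note: score merges 667 nm fluorescence with signal-to-noise of each printed compound spot.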 The note with it: higher = more signal.
Test [10] in a line: binders of probe aHhip on microarray, primary screen, stem cell growth factor project, biochemical, small-molecule microarray, fluorescence 635/667 (AID 1087).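 Note: score merges spot fluorescence at 667nm with spot signal to noise ratio.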 The settings on record: higher = more signal.
Test [11] has as its system PRMT1 (protein arginine N-methyltransferase 1). Description: PRMT1 binders on small-molecule microarrays, primary screen, biochemical, small-molecule microarray, 635 nm fluorescence (AID 1088).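 Note: binding of Prmt1 protein to compounds spotted on small-molecule microarray slides.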 The settings on record: small-molecule microarray binding, higher = more signal.
Test [12] in a line: yeast growth modulation, basal conditions, primary screen, YJM789 clinical isolate, OD600, 24 h (AID 1089).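 Note: growth of clinical yeast isolate S. cerevisiae YJM 789 seeded 1000 cells per well; test concentration not given here.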 The settings on record: S. cerevisiae YJM789 growth, higher = more signal, called active from +8 up or from −8 down.
Test [13] can be described thus: fission yeast growth modulation, primary screen, strain 972, OD600, 24 h, no modulator (AID 1090).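 Note: basal condition with compound alone and no growth modifier present; test concentration not given here.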 The note with it: S. pombe 972 growth, higher = more signal, called active from +8 up or from −8 down.
The nature of test [14]: S. cerevisiae growth modulation with rapamycin, primary screen, strain BY4716, OD600, 96 h (AID 1091). Note: test concentration not given here. The note with it: higher = more signal, called active from +8 up or from −8 down.
Test [15] deals with Torsin-1A-interacting protein 2 (Homo sapiens) (UniProt Q8NFQ8). The test is described as follows: LULL1 binders on small-molecule microarray, primary screen, cell lysate, human LULL1 lysate, 635/667 nm fluorescence (AID 1092).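 Note: score merges per-feature 667 nm fluorescence with signal-to-noise.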 The note with it: hLULL1 lysate binding, 635 nm fluorescence, higher = more signal.
A short description of test [16]: E. coli growth modulation, two-sided OD650, primary screen, E. coli filamentation project, strain DRC41, 24 h (AID 1093).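 Note: MC1000 strain lacking acrAB efflux and sulA so SOS filamentation is blocked; test concentration not given here.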 The settings on record: OD650, 24 h, higher = more signal, called active from +8 up or from −8 down.
Test [17] is described as follows: small-molecule microarray binders of probe aLefty2, primary screen, biochemical, biotinylated probe, 635/667 nm fluorescence (AID 1094).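 Note: score merges spot fluorescence near 667 nm with spot signal-to-noise ratio.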 The note with it: higher = more signal.
Test [18] deals with Noggin (protein binding on small-molecule microarray). The test is described as follows: Noggin binders on small-molecule microarray, primary screen, biochemical, 635/667 nm fluorescence (AID 1095).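 Note: score merges 667 nm feature fluorescence with signal to noise over triplicate slides.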 The note with it: 635 nm fluorescence, higher = more signal.
The target of test [19] is Neurogenic locus notch homolog protein 3 (Homo sapiens) (UniProt Q9UM47). Description: NOTCH3 binders on small-molecule microarray, primary screen, biochemical, 635/667 nm fluorescence (AID 1096). The settings on record: NOTCH3 binding, 635 nm fluorescence, higher = more signal.
The nature of test [20]: small-molecule microarray binders of probe aEGFR, primary screen, biochemical, biotinylated probe, 635/667 nm fluorescence (AID 1097).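 Note: probe is a biotinylated anti-EGFR antibody binding compounds printed on slides; score combines fluorescence near 667 nm and signal to noise of each spot.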 The settings on record: higher = more signal.

Chain of Torsin-1A-interacting protein 2 (Homo sapiens) (Q8NFQ8 whole entry, looked up): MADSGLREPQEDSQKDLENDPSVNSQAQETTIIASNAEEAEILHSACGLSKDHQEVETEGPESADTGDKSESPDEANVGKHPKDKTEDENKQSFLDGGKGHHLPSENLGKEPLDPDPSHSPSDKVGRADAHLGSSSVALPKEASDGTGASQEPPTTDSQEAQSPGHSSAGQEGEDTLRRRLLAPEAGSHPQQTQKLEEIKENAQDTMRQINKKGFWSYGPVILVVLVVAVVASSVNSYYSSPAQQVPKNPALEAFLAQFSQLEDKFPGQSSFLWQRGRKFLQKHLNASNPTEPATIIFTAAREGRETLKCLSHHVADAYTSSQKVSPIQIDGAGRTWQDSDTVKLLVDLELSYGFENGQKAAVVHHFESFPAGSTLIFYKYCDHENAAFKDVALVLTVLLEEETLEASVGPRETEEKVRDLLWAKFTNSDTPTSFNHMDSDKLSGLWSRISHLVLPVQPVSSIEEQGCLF
Chain of Pro-neuregulin-1, membrane-bound isoform (Homo sapiens) (Q02297 whole entry, looked up, the tested form may be a part, canonical isoform): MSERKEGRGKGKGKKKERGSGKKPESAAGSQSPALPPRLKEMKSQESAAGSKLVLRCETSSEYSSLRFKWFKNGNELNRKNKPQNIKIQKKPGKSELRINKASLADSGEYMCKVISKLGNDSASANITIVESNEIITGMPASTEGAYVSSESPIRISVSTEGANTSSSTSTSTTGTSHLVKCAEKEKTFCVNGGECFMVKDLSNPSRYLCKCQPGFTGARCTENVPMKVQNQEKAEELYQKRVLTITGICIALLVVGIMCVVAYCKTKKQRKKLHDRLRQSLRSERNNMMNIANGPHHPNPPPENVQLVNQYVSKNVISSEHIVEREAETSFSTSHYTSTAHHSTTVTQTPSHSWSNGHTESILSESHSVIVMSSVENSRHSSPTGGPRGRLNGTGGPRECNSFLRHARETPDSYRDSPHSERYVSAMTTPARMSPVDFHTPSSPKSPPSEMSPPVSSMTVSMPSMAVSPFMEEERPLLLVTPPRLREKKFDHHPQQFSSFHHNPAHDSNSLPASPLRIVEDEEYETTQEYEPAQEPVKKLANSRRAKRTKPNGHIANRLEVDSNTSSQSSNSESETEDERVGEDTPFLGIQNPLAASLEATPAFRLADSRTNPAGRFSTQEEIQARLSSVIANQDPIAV
Chain of Neurogenic locus notch homolog protein 2 (Homo sapiens) (Q04721 whole entry, looked up, canonical isoform): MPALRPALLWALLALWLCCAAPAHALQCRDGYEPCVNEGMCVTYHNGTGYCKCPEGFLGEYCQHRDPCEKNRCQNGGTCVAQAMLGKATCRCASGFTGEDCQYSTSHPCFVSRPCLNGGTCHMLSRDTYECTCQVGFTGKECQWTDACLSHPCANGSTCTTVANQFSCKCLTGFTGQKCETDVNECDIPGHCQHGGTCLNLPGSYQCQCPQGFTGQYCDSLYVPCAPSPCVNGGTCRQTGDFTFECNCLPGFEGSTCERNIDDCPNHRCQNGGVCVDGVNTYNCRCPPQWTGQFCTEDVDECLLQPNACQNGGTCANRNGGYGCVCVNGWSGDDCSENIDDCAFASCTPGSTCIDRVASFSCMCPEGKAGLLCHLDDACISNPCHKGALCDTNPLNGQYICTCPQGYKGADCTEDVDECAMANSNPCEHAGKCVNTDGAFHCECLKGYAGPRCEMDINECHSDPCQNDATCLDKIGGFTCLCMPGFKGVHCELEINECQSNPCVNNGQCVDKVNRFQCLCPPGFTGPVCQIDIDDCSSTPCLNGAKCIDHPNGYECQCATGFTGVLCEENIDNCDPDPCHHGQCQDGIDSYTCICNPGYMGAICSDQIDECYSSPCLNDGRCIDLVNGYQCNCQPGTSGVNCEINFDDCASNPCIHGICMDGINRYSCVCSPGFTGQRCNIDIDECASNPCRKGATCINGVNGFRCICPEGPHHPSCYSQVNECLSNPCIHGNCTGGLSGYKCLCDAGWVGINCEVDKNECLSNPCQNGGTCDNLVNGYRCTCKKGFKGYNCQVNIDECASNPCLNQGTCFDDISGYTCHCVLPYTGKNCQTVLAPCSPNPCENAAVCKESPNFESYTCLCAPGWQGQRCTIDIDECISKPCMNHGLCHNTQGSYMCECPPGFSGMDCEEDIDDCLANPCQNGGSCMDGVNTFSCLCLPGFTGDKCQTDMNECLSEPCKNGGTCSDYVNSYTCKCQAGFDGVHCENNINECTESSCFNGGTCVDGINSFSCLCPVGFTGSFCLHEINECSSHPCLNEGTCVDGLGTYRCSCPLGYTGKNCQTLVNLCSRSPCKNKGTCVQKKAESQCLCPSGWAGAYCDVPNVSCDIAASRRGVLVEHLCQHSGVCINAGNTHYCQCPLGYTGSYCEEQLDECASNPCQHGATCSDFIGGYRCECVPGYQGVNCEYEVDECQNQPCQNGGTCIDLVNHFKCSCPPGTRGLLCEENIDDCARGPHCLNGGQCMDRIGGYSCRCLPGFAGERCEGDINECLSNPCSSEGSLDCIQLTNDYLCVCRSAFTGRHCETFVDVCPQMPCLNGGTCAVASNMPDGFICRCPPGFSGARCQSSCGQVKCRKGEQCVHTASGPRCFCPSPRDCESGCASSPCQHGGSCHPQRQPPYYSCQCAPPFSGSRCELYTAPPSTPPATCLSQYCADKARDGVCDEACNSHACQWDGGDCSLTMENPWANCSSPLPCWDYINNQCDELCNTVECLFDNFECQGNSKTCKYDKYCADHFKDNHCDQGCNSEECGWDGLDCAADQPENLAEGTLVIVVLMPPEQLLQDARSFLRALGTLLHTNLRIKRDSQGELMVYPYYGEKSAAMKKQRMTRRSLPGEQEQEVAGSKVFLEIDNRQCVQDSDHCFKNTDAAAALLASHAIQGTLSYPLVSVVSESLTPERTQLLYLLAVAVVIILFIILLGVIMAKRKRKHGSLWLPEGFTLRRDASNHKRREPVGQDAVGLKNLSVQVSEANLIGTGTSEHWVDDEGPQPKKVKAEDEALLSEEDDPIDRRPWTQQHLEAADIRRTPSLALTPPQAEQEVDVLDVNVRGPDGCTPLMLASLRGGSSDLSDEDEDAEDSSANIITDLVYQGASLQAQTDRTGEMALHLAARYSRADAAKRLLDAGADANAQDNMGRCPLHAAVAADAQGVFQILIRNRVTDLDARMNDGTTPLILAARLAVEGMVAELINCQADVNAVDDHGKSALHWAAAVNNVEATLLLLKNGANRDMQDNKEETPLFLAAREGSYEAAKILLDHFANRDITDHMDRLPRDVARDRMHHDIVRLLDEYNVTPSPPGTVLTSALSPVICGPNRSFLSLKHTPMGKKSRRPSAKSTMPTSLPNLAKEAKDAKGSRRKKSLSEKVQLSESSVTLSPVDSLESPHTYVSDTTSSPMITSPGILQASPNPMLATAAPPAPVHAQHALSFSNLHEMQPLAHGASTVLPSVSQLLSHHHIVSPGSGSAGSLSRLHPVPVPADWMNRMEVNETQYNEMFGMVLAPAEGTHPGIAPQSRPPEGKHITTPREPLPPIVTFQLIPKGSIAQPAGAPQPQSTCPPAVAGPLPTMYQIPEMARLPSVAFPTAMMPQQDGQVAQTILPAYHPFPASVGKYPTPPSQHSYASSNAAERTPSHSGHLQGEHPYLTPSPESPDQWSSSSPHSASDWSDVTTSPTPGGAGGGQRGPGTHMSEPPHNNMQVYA

Consider `CC(=O)OC[C@H]1O[C@H](CCON=C(C)C)C=C[C@@H]1OC(C)=O`, for which the composite z-score in [1] is -0.711; in [2] it was -0.224; in test [3] it was -0.116; in [4] it was 0.146; in [5] it was 0.121; in [6], -0.172. The composite z-score in test [7] is -0.529; in test [9], 0.36; in test [10], -0.0645; in [11] it was 0.0126; in test [15] it was 0.24; in [17], -0.152. The composite z-score in [18] is 0.373; in [19], 0.0158; in [20] it was -0.0364. The z-score in [8] is 0.2 (inactive); in test [12] it was 0.765 (inactive); in test [13], 0.568 (inactive); in test [14] it was 0.748 (inactive); in test [16], 0.193 (inactive).
In the case of `CON=C(C)CCN1CCCCc2nc(C)c(C)cc21`, the composite z-score in test [1] was found to be 0.367; in [2], 1.01; in test [3] it was 0.0121; in [4], 0.241; in [5] it was 0.133; in test [6], 0.525. For the same molecule, the composite z-score in test [7] was 0.93; in test [9], 0.437; in test [10] it was -0.0296; in test [11] it was 0.46; in test [15], 0.799; in [17], 0.0945. The figures for the composite z-score in [18], in [19] and in test [20] were 0.572, 0.397 and 0.0978, respectively. Also, the z-score is 0.997 (inactive) in test [8]; -0.114 (inactive) in [12]; -0.0037 (inactive) in test [13]; -0.508 (inactive) in [14]; 0.165 (inactive) in test [16].
`Cc1ccc2[nH]c3nc(CCCn4ccnc4-c4ccccc4)nnc3c2c1`: the composite z-score in test [1] is -0.172; in [2], 0.616; in test [3], -0.119; in test [4] it was 0.247; in test [5], 1.63; in test [6], 0.742. The composite z-score in test [7] amounted to 1.12; in test [9], 0.26; in test [10] it was 0.0274; in [11] it was 0.842; in [15] it was 1.38; in test [17] it was 0.504. Further, the composite z-score in [18] was 0.385; in test [19], 1.12; in [20], -0.009. The z-score is 0.921 (inactive) in [8]; 0.324 (inactive) in test [12]; 0.0855 (inactive) in test [13]; -0.425 (inactive) in test [14]; 1.13 (inactive) in test [16].
With `CC1(C)O[C@H]2OC([C@H](O)CON3C(=O)c4ccccc4C3=O)[C@H](O)[C@H]2O1` (stereo not given in full), the composite z-score in test [1] is -0.437; in test [2] it was -0.0068; in test [3] it was -0.175; in test [4], 0.0685; in [5], 0.335; in test [6], 0.166. For the same molecule, the composite z-score was 0.0939 in [7]; 0.169 in test [9]; -0.374 in test [10]; 0.318 in test [11]; -0.061 in [15]; -0.0561 in test [17]. For the same molecule, the composite z-score in test [18] was found to be 0.441; in [19], 0.419; in test [20], 0.0434. Besides, the z-score was 0.516 (inactive) in [8]; -0.702 (inactive) in test [12]; -0.344 (inactive) in test [13]; -0.425 (inactive) in [14]; 0.742 (inactive) in test [16].
As for `CCN1C(=O)[C@H]2[C@H]3[C@H](O)[C@H](O)CC(=NOCC=C(C)CCC=C(C)C)[C@@H]3CC[C@H]2C1=O`, the composite z-score was -0.524 in test [1]; 1.36 in test [2]; -0.146 in test [3]; 0.483 in [4]; 0.2 in [5]; -0.0702 in test [6]. Further, the composite z-score in test [7] was 0.91; in test [9] it was 0.774; in [10] it was -0.0994; in test [11], 1.4; in test [15], 0.915; in test [17] it was -0.0973. In addition, the composite z-score in [18] turned out to be 0.962; in test [19], 1.08; in [20], 0.095. Further, the z-score in [8] was 0.256 (inactive); in test [12], -0.56 (inactive); in [13], -1.86 (inactive); in [14], -1.3 (inactive); in test [16] it was 0.756 (inactive).
